In all, about 420,000 compounds went through this assay and about 50,000 (12%) were called active. Another 26% or so got no clear call; they are omitted. Calls follow the shape of the dose curve; as a rule, active = well fitted inhibition curve with a large enough effect; inconclusive = small, poorly fitted or top-dose-only effect; inactive = flat fitted curve, though single readings scatter. What follows is part of a selection rich in actives, with near analogues and random picks from the rest.
Assay: qHTS for Inhibitors of human tyrosyl-DNA phosphodiesterase 1 (TDP1): qHTS in cells in presence of CPT; also: nearly all actives have a fitted effect of over 55% in size
Details: chicken DT40 Tdp1-/-;hTDP1 cells + 20 nM CPT, ATP luminescence, 48 h; series mostly up to 46.2 µM; activity change, negative = growth inhibition: at the top concentration
Outline: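 Chicken DT40 Tdp1-/- cells stably complemented with human TDP1 were seeded at 400 cells/well in medium containing 20 nM camptothecin, exposed to pin-transferred compounds, and grown at 37 °C for at least 48 hr. Viability was read as ATP luminescence.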
% is scaled to controls: 0 for no effect and ±100 for the full control effect; potency is read from the fitted curve at half-maximal effect.

SMILES	activity change, negative = growth inhibition	Potency
Cc1cnc(C(=O)N2CCCC(N3CCN(c4ccccc4F)CC3)C2)cn1 (configuration not stated)	-22.6% (inactive)	–
CC[C@]12c3[nH]c4cc(CCC(=O)N(C)C)ccc4c3CCN1C(=O)[C@@H](CC(=O)NCCCn1ccnc1)C[C@@H]2C(=O)N1CCN(C(=O)C2CC2)CC1	9.71% (inactive)	–
CC1O[C@@H](OC2C(O)C(C)O[C@H](OC(=O)[C@]34CCC(C)(C)C[C@H]3C3=CCC5[C@@]6(C)CC(O)C(O[C@@H]7OC(CO)C(O)[C@@H](O)[C@@H]7O)[C@@](C)(C(=O)O)C6CC[C@@]5(C)[C@]3(CO)CC4)C2O[C@H]2OC(C)[C@@H](O[C@@H]3OCC(O[C@@H]4OC(CO)C(O)[C@H](O)C4O)[C@@H](O)[C@@H]3O)[C@H](O)C2O)C(O)C(O)C1O (some centres not stated)	11.8% (inactive)	–
Cc1ccc(C(=O)NC(=S)Nc2ccccc2C)cc1	-10.1% (inactive)	–
CCc1ccc(-n2c(=S)sc3c(=O)n(-c4ccccc4OC)c(=S)[nH]c32)cc1	-29.9% (inactive)	–
O=S1(=O)C=C(SCCN2CCCC2)c2ccccc21	4.47% (inactive)	–
CC(=O)Nc1nc(N(C)C)nc(N(C)C)n1	2.3% (inactive)	–
Cn1c(=O)c(CCc2ccccc2)nc2cnc(Nc3ccccc3)nc21	6.87% (inactive)	–
Cc1cc(/C=C2\SC(=Nc3ccc(N4CCOCC4)cc3)N(C)C2=O)c(C)n1-c1cccnc1	-7.74% (inactive)	–
CCCCOc1ccc(C(=O)NCC(=O)OCC(=O)N2CCN(S(=O)(=O)c3ccc(C)cc3C)CC2)cc1	3.37% (inactive)	–
COc1ccc(NC(=O)c2ccco2)cc1NC(=O)c1ccc(C#N)cc1F	-2.04% (inactive)	–
O=C1C2C3C=CC(C3)C2C(=O)N1c1ccc(S(=O)(=O)Nc2nccs2)cc1 (configuration not stated)	-8.65% (inactive)	–
CCCc1[nH]nc2c1C(c1c(C)nn(-c3ccccc3)c1Cl)C(C#N)=C(N)O2 (configuration not stated)	–	11.2 µM (active)
O=C(CCC(=O)c1cccs1)Nc1nc2ccccc2s1	-6.62% (inactive)	–
Cc1ccccc1NC(=O)C1CCCN(C(=O)NCc2ccccc2)C1 (configuration not stated)	-21% (inactive)	–
N#Cc1nc(COc2ccc(-c3ccccc3)cc2)oc1NCc1cccnc1	–	6.51 µM (active)
CCOC(=O)[C@]12CCCC=C1N(CCC1=CCCCC1)C(=O)[C@H](CC(=O)N1CCCCC1)C2	–	7.31 µM (active)
O=C(CCn1ccc([N+](=O)[O-])n1)Nc1nccs1	1.03% (inactive)	–
CCOC(=O)c1[nH]c(C)c(CCC(=O)NCc2ccccc2C)c1C	-16.7% (inactive)	–
O=C(NC1CCCC1)C(c1ccco1)N(C(=O)c1csnn1)c1ccccc1 (configuration not stated)	-3.07% (inactive)	–
Cc1cc(C)c2c(NC(=O)C3CC3)nn(C)c2n1	-6.29% (inactive)	–
O=C(Nc1ccc(Cl)cc1)C1c2cccc[n+]2CC(=O)N1Cc1ccc2c(c1)OCO2 (configuration not stated)	–	1.3 µM (active)
O=C(Cc1coc2ccc3ccccc3c12)NCc1cccs1	-27.8% (inactive)	–

SMILES	activity change, negative = growth inhibition	Potency
O=C(c1ccccc1)c1ccc2nc(N3CCCCC3)c3nncn3c2c1	–	23.1 µM (active)
CCc1ccc(N(CC(=O)Nc2sc3c(c2C(=O)OC)CCCC3)S(C)(=O)=O)cc1	–	23.1 µM (active)
COc1ccc(CCNC(=O)COC(=O)c2ccc[nH]c2=O)cc1	3.7% (inactive)	–
Cc1ccc(NC(=O)Nc2cccnc2)cc1	4.49% (inactive)	–
c1csc(-c2nnc(COc3ccc4c(c3)OCO4)o2)c1	11.7% (inactive)	–
Cc1nc(N)sc1-c1ccccc1	-0.668% (inactive)	–
CCc1ccccc1N1C(=O)CN(S(=O)(=O)CC)CC1(C)C(=O)NC1CCCCC1 (configuration not stated)	-16.5% (inactive)	–
Cc1cccc(C(=O)Nc2ccc(-c3nc4ccccc4s3)c(C)c2)c1	-22.1% (inactive)	–
O=C(NCC1CCCO1)c1cc2c(s1)CCCC2 (configuration not stated)	-4.2% (inactive)	–
CCN(Cc1ccccc1)Cc1c(O)ccc2c(=O)c(-c3ccc(Cl)cc3Cl)coc12	0.932% (inactive)	–
Cc1ccc(-c2ccc(CCC(=O)O)n2-c2ccc(C(N)=O)cc2)cc1	-23.8% (inactive)	–
c1ccc2c(c1)C(=NC1CCCCC1)NC2=NC1CCCCC1	–	18.4 µM (active)
CCCCC(=O)NC(c1ccc(OC)c(OC)c1)c1ccc2cccnc2c1O (configuration not stated)	–	1.3 µM (active)
O=C(NCc1nnnn1-c1ccc(Cl)cc1)c1ccc2c(c1)OCO2	-14.2% (inactive)	–
COC(=O)c1cc(C(=O)N(Cc2ccccc2)c2ccccn2)cc([N+](=O)[O-])c1	1.49% (inactive)	–
Cc1ccc(S(=O)(=O)NCCC(=O)NNC(=O)C2COc3ccccc3O2)cc1 (configuration not stated)	-4.14% (inactive)	–
CCOc1cc(/C=C2\C(=N)N3N=C(C)SC3=NC2=O)ccc1OCCOc1ccccc1	12.4% (inactive)	–
O=C1CN(C(=O)COc2c(Cl)cccc2Cl)c2ccccc2N1	-15.5% (inactive)	–
OC(CNC1CCCC1)COc1ccc(F)cc1 (configuration not stated)	-16.4% (inactive)	–
CC1CCN(CCC(=O)Nc2ccccc2)CC1	-1.21% (inactive)	–
CCc1ccc(-c2nn(-c3ccccc3C)cc2C(=O)N2CCN(C3CCS(=O)(=O)C3)CC2)cc1 (configuration not stated)	-7.22% (inactive)	–
CC1CCN(c2nc3c(c(=O)[nH]c(=O)n3C)n2CCCc2ccccc2)CC1	–	16.4 µM (active)
CC(=O)NN1C(=O)c2ccccc2NC1c1ccccc1 (configuration not stated)	-3.53% (inactive)	–

SMILES	activity change, negative = growth inhibition	Potency
CCC(C(=O)NC(C)(C)C)n1c(-c2ccccc2)nc2ccccc21 (configuration not stated)	–	20.6 µM (active)
Cc1ccc2cccc([N+](=O)[O-])c2n1	3.55% (inactive)	–
CCOc1ccc(-c2cc3c(=O)n(CC(=O)NCc4ccc(OC)cc4)ccn3n2)cc1	-8.52% (inactive)	–
NC(=O)C1CCN(C(=O)c2cn(-c3ccccc3)nc2-c2cccnc2)CC1	-0.311% (inactive)	–
O=C(c1cc2ccccc2o1)N1CCN(c2cccc(C(F)(F)F)c2)CC1	1.06% (inactive)	–
CCc1nccn1CCC(=O)N1CCCC(N2CCN(c3ccccc3F)CC2)C1 (configuration not stated)	-6.03% (inactive)	–
O=C(COC(=O)Cc1ccc(Br)cc1)Nc1ccc(N2CCOCC2)cc1	-13% (inactive)	–
O=C(NC1CC(=O)N(c2ccccc2)C1)c1ccco1 (configuration not stated)	9.32% (inactive)	–
O=C(O)C1CC=C(Cl)CC1C(=O)NCc1ccccc1 (configuration not stated)	-22% (inactive)	–
CNc1ccc(NC(C)=O)cc1[N+](=O)[O-]	-7.93% (inactive)	–
COc1ccccc1NC(=O)C1=C(C)Nc2nc3ccccc3n2C1c1cccs1 (configuration not stated)	–	4.11 µM (active)
OC(COc1ccc(F)cc1Cl)CN1CCc2ccccc2C1 (configuration not stated)	–	20.6 µM (active)
O=C(Cn1nc(C(=O)O)c2ccccc2c1=O)Nc1ccc(F)cc1	-16.6% (inactive)	–
CCOc1ccc(NS(=O)(=O)c2ccc(C(=O)NCC(c3ccccc3OC)N3CCCC3)cc2)cc1 (configuration not stated)	–	29.1 µM (active)
COc1cc(C2C(C(=O)c3cccs3)=C(O)C(=O)N2CCN2CCOCC2)ccc1OCCC(C)C (configuration not stated)	14.9% (inactive)	–
C#CCCOC(=O)N1C2=NC(C(=O)OC)=C(C(=O)OC)[C@@H]3N(C)c4ccc(OC)cc4[C@]23C[C@H]1C(=O)OC	-29.4% (inactive)	–
CN(C)C(=O)CCc1ccc2c3c([nH]c2c1)[C@]1(C)[C@@H](C(=O)N2CCOCC2)C[C@H](CC(=O)NCCc2ccccn2)C(=O)N1CC3	14.2% (inactive)	–
CCOC(=O)CC1C(=O)NCCN1C(=O)COc1ccc(Br)cc1C (configuration not stated)	-4.21% (inactive)	–
O=C(/C=C/c1cccc([N+](=O)[O-])c1)OCC(=O)N1CCOCC1	-14.9% (inactive)	–
CCn1cc(C(=O)NCCO)c(=O)c2cc(F)c(N3CCN(C)CC3)cc21	-4.68% (inactive)	–
COc1ccc(C2c3c(C)nn(-c4ccccc4)c3NC(=O)N2c2ccccc2)cc1 (configuration not stated)	-0.19% (inactive)	–

Source: PubChem BioAssay AID686979 (National Center for Advancing Translational Sciences (NCATS), 2013)
